These results are taken from paper PMC3218832.

Targets include RELARELA (p65 homodimer) (Homo sapiens, UniProt Q04206 1-307); p50p50 homodimer (Homo sapiens, UniProt P19838 7-356); RELB subunit;p50 subunit (Homo sapiens;Homo sapiens, UniProt Q01201;P19838 120-401;7-356).
What all share (assay): protein binding microarray; high values mean tight binding
Holding throughout (settings): dsDNA, one strand shown

A further test deals with T1, p52p52 homodimer (Homo sapiens, UniProt Q00653 4-332).
T1 sequence: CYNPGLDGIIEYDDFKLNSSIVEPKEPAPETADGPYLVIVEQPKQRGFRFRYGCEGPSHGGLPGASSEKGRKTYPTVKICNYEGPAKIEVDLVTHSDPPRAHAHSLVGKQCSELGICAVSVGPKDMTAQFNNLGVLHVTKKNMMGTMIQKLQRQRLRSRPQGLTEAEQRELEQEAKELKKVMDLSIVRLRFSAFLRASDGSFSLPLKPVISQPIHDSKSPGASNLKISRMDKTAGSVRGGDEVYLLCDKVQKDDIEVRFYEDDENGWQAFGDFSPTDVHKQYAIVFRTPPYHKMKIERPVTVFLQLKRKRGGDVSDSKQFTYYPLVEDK

Test [1] deals with RELA (p65) subunit of heterodimer;p50 subunit (Homo sapiens;Homo sapiens, UniProt Q04206;P19838 1-307;7-356).
In test [2] the target is RELA (p65) subunit of heterodimer;p52 subunit (Homo sapiens;Homo sapiens, UniProt Q04206;Q00653 1-307;4-332).
Another test addresses T2, RELB subunit;p52 subunit (Homo sapiens;Homo sapiens, UniProt Q01201;Q00653 120-401;4-332).
T2 sequence 1: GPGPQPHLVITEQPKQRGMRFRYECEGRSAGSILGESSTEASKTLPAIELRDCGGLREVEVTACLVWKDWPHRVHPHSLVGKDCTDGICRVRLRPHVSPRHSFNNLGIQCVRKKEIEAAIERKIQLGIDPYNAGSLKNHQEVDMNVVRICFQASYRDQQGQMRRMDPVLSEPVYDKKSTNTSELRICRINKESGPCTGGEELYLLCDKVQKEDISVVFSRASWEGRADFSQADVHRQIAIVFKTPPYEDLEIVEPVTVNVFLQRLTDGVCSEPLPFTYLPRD
T2 sequence 2: T1 sequence

Test [3] deals with C-Rel subunit;p50 subunit (Homo sapiens;Homo sapiens, UniProt Q04864;P19838 1-285;7-356).
Test [4] addresses T3, C-Rel subunit;p52 subunit (Homo sapiens;Homo sapiens, UniProt Q04864;Q00653 1-285;4-332).
T3 sequence 1: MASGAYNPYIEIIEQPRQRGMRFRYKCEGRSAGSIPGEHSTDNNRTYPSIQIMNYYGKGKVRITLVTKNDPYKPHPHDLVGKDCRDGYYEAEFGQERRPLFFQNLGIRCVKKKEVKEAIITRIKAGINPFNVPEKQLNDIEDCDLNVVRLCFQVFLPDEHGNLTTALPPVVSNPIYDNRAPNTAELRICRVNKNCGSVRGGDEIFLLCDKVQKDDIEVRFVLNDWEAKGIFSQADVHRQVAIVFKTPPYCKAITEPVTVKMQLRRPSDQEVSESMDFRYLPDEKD
T3 sequence 2: T1 sequence

Chain of RELARELA (p65 homodimer) (Q04206 1-307): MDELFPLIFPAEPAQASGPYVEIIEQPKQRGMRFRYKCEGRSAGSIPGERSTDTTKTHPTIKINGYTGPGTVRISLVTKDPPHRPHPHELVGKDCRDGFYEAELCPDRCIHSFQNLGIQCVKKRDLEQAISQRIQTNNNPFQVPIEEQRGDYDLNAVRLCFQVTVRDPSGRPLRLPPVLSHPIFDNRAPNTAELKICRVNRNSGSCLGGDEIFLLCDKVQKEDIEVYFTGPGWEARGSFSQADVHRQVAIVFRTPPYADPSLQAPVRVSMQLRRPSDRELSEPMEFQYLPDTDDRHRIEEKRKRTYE
Chain of RELA (p65) subunit of heterodimer;p50 subunit (Q04206 1-307, chain 1 of 2): as the sequence (Q04206 1-307) above
Chain of RELA (p65) subunit of heterodimer;p50 subunit (P19838 7-356, chain 2 of 2): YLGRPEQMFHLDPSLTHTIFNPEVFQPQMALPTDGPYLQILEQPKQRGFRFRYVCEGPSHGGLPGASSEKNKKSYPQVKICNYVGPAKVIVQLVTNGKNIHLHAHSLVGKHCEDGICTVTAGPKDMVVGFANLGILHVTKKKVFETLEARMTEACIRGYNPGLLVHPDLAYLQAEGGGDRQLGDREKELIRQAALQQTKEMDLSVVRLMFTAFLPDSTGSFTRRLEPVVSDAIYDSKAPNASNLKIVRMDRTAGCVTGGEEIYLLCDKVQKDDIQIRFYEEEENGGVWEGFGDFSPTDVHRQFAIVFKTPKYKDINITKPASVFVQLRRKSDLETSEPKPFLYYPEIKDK
Chain of p50p50 homodimer (P19838 7-356): as the sequence (P19838 7-356, chain 2 of 2) above

For CGAAGTGTCCT, the binding signal was -0.41 z-score in the test with RELARELA (p65 homodimer); -1.95 z-score with p50p50 homodimer; -0.44 z-score with p52p52 homodimer; -0.957 z-score in test [1]; -0.797 z-score in test [2]; -1.13 z-score with RELB subunit;p50 subunit. In addition, the binding signal in the test with RELB subunit;p52 subunit was -0.796 z-score; in [3] it was -1.19 z-score; in test [4] it was -0.64 z-score.

For CAGGTTGTCCT, the binding signal in the test with RELARELA (p65 homodimer) is -0.115 z-score; with p50p50 homodimer, -0.869 z-score; with p52p52 homodimer it was -0.451 z-score; in [1], -0.774 z-score; in [2] it was -0.884 z-score; with RELB subunit;p50 subunit, -0.961 z-score. For the same sequence, the figures for the binding signal (in the test with RELB subunit;p52 subunit; in test [3]; in test [4]) were -0.805 z-score, -1.05 z-score and -0.71 z-score, respectively.

In the case of GAGAATTCCCT, the binding signal with RELARELA (p65 homodimer) worked out at 1.81 z-score; with p50p50 homodimer it was 1.39 z-score; with p52p52 homodimer, 2.1 z-score; in test [1] it was 1.68 z-score; in test [2], 1.6 z-score; with RELB subunit;p50 subunit, 1.65 z-score. For the same sequence, the binding signal with RELB subunit;p52 subunit worked out at 1.74 z-score; in test [3], 1.43 z-score; in test [4] it was 1.33 z-score.

On to GGGAAGCTCCC, for which the binding signal amounted to 1.42 z-score in the test with RELARELA (p65 homodimer); 0.219 z-score in the test with p50p50 homodimer; 1.52 z-score with p52p52 homodimer; 1.07 z-score in [1]; 1.16 z-score in [2]; 0.839 z-score with RELB subunit;p50 subunit. The binding signal came out at 0.35 z-score in the test with RELB subunit;p52 subunit, 0.354 z-score in test [3] and 0.716 z-score in test [4].

Take GAGAACTTCCT: the binding signal with RELARELA (p65 homodimer) is 0.439 z-score; with p50p50 homodimer it was -0.697 z-score; in the test with p52p52 homodimer, -0.718 z-score; in [1], -0.503 z-score; in [2], -0.731 z-score; with RELB subunit;p50 subunit, -0.944 z-score. The binding signal was -0.781 z-score with RELB subunit;p52 subunit, -0.692 z-score in test [3] and -0.645 z-score in [4].

Take CGGGGAATCCC: the binding signal was 3.57 z-score with RELARELA (p65 homodimer); 1.22 z-score with p50p50 homodimer; 3.13 z-score with p52p52 homodimer; 2.36 z-score in [1]; 2.81 z-score in test [2]; 2.64 z-score in the test with RELB subunit;p50 subunit. Besides, the binding signal with RELB subunit;p52 subunit worked out at 2.75 z-score; in test [3] it was 2.51 z-score; in [4], 3.54 z-score.

CAAATGCCCCT: the binding signal with RELARELA (p65 homodimer) was 0.347 z-score; with p50p50 homodimer, 1.15 z-score; in the test with p52p52 homodimer it was 1.14 z-score; in test [1], 1.2 z-score; in test [2] it was 1.19 z-score; in the test with RELB subunit;p50 subunit, 1.21 z-score. Also, the binding signal in the test with RELB subunit;p52 subunit was 1.47 z-score; in test [3], 0.882 z-score; in [4], 1.38 z-score.

Turning to CAGTTGACCCT, the binding signal in the test with RELARELA (p65 homodimer) is -0.398 z-score; in the test with p50p50 homodimer, -0.922 z-score; with p52p52 homodimer, -0.533 z-score; in test [1], -0.555 z-score; in [2], -0.554 z-score; with RELB subunit;p50 subunit, -0.526 z-score. The values for the binding signal (with RELB subunit;p52 subunit; in test [3]; in test [4]) were -0.777 z-score, -1.18 z-score and -0.639 z-score, respectively.

Take CAATATACCCC: the binding signal with RELARELA (p65 homodimer) is -0.012 z-score; with p50p50 homodimer, 0.317 z-score; with p52p52 homodimer it was 0.195 z-score; in test [1], 0.199 z-score; in test [2], 0.442 z-score; in the test with RELB subunit;p50 subunit, 0.428 z-score. Also, the binding signal with RELB subunit;p52 subunit is 0.992 z-score; in test [3] it was 0.384 z-score; in test [4], 0.51 z-score.

Regarding GAAGTGTCCCT, the binding signal in the test with RELARELA (p65 homodimer) is -0.0315 z-score; with p50p50 homodimer, 0.834 z-score; with p52p52 homodimer, 0.946 z-score; in test [1] it was 0.67 z-score; in test [2], 1.04 z-score; with RELB subunit;p50 subunit, 1.07 z-score. Besides, the binding signal in the test with RELB subunit;p52 subunit worked out at 1.37 z-score; in test [3], 0.382 z-score; in test [4] it was 0.65 z-score.

With AAAGAGACCCT, the binding signal is -1.1 z-score with RELARELA (p65 homodimer); -0.515 z-score in the test with p50p50 homodimer; -0.457 z-score in the test with p52p52 homodimer; -0.679 z-score in test [1]; -0.542 z-score in [2]; -0.626 z-score in the test with RELB subunit;p50 subunit. Moreover, the binding signal with RELB subunit;p52 subunit was -0.766 z-score; in test [3], -1.12 z-score; in [4], -0.688 z-score.

In the case of GGATGCATCCC, the binding signal in the test with RELARELA (p65 homodimer) is -0.168 z-score; with p50p50 homodimer, -0.953 z-score; with p52p52 homodimer, -0.436 z-score; in test [1], -0.723 z-score; in [2] it was -0.685 z-score; with RELB subunit;p50 subunit, -0.7 z-score. Also, the figures for the binding signal (with RELB subunit;p52 subunit; in [3]; in test [4]) were -0.821 z-score, -1.05 z-score and -0.672 z-score, respectively.

With AAAATGATCCC, the binding signal in the test with RELARELA (p65 homodimer) is -0.603 z-score; with p50p50 homodimer, -0.272 z-score; with p52p52 homodimer it was -0.265 z-score; in test [1], -0.543 z-score; in test [2] it was -0.453 z-score; in the test with RELB subunit;p50 subunit, -0.443 z-score. The binding signal with RELB subunit;p52 subunit is -0.704 z-score; in [3] it was -0.71 z-score; in test [4] it was -0.512 z-score.

In the case of GAGGAATCCCT, the binding signal is 0.176 z-score with RELARELA (p65 homodimer); 0.599 z-score with p50p50 homodimer; 0.671 z-score with p52p52 homodimer; 0.612 z-score in [1]; 0.532 z-score in test [2]; 0.403 z-score with RELB subunit;p50 subunit. The binding signal with RELB subunit;p52 subunit turned out to be 0.517 z-score; in [3], 0.573 z-score; in [4] it was 0.416 z-score.

Regarding CGGATGGTCCC, the binding signal with RELARELA (p65 homodimer) was 0.128 z-score; with p50p50 homodimer, -0.139 z-score; with p52p52 homodimer, -0.00887 z-score; in [1], 0.132 z-score; in test [2], 0.027 z-score; with RELB subunit;p50 subunit, -0.0363 z-score. Moreover, the binding signal is -0.117 z-score with RELB subunit;p52 subunit, 0.0204 z-score in [3] and 0.154 z-score in test [4].
